Values joined by “and” are separate entries in the source; they are usually repeats but may differ in a detail not shown here. Equal values may be shown once. Inconclusive results are not listed. Active and inactive are the calls of the source. Unless noted, the call rests on the fitted dose curve; in most records, active means well fitted curve in the direction sought with a large enough effect; inconclusive means small, poorly fitted or top-dose-only effect, or another doubt; inactive means no such curve, though single readings can be large; an effect the other way counts as inactive or inconclusive.
Assays:
[1] = AP1 Signaling Pathway (AID 357; active means well fitted curve in either direction with a large enough effect, not every such curve was filed as active;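 further: ME-180 reporter cells stimulated with EGF at its EC50 level; on the % scale 0 is the no-effect control and ±100 the full control effect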); details: ME-180 AP-1-bla reporter, EGF-induced, beta-lactamase ratio, 5 h
Outline: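 Cells are seeded overnight, exposed to compound titrations and an EC50 level of EGF for 5 hours at 37 °C, then loaded with CCF4 dye for 2.5 hours. Beta-lactamase activity under the AP-1 element is read as a blue/green ratio.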

[2] = biological target: Cytochrome P450 1A2 (Homo sapiens) (UniProt P05177); assay: p450-cyp1a2 (AID 410; calls by dose curve; further: potency means the concentration at half of the fitted maximal effect)
Sequence of Cytochrome P450 1A2 (Homo sapiens) (P05177 whole entry, looked up): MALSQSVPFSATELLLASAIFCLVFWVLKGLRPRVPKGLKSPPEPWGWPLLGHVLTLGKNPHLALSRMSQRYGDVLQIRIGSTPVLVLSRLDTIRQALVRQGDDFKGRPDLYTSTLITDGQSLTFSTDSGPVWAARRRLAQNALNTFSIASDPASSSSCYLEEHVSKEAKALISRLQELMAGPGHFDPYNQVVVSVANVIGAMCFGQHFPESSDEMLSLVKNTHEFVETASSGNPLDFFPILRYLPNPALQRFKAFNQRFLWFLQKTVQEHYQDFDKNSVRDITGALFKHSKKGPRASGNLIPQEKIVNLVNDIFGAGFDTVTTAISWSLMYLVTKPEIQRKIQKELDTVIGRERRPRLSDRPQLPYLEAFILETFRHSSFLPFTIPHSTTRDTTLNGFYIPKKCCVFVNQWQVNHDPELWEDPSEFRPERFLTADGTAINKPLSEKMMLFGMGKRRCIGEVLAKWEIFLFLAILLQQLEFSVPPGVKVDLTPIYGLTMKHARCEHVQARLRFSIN
Outline: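 Human CYP1A2 (20nM) demethylated Luciferin-ME at its Km (100uM) in 100mM KPO4. After 10 min compound preincubation, NADPH regeneration ran the reaction 60 min at room temperature. Luciferin was read by luminescence, normalized to 57 uM furafylline.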

[3] = NFAT Signaling Pathway (AID 444; active means well fitted curve in either direction with a large enough effect, not every such curve was filed as active;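 further: carbachol stimulus at about its EC50 of 1 µM final; on the % scale 0 is the no-effect control and ±100 the full control effect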); details: Jurkat NFAT-bla M1, carbachol, beta-lactamase ratio, 5 h
Outline: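 Jurkat cells with NFAT-driven β-lactamase reporter and co-expressed M1 receptor, stimulated with carbachol (final 1 uM, ~EC50), compound titration, 5 h at 37 °C. CCF4 loaded 1 h at RT; 460/530 nm ratio gave %activity and AC50.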

[4] = Stat Signaling Pathway (AID 446; active means well fitted curve in either direction with a large enough effect, not every such curve was filed as active;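 further: ME-180 cervical cancer cells given 40 pM IL-6 alongside compound; SIE-controlled beta-lactamase reporter measured as 460/530 nm FRET emission ratio; on the % scale 0 is the no-effect control and ±100 the full control effect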); details: ME-180 SIE beta-lactamase reporter, IL-6 stimulated, 5 h
Outline: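 Screening format detects activators and inhibitors alike: ME-180 SIE-bla cells stimulated at 40 pM IL-6 for 5 hrs with compound, then dual-emission beta-lactamase read at 405 nm excitation.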

[5] = biological target: Glucocorticoid receptor (Homo sapiens) (UniProt P04150); assay: GR-GFP Redistribution (AID 450;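 active means compounds whose dose series gives a full or clear partial fitted curve of increased nuclear translocation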; further: potency means the concentration at half of the fitted maximal effect); details: U2OS GR-GFP nuclear translocation, laser cytometry, 2 h
Sequence of Glucocorticoid receptor (Homo sapiens) (P04150 whole entry, looked up, the tested form may be a part): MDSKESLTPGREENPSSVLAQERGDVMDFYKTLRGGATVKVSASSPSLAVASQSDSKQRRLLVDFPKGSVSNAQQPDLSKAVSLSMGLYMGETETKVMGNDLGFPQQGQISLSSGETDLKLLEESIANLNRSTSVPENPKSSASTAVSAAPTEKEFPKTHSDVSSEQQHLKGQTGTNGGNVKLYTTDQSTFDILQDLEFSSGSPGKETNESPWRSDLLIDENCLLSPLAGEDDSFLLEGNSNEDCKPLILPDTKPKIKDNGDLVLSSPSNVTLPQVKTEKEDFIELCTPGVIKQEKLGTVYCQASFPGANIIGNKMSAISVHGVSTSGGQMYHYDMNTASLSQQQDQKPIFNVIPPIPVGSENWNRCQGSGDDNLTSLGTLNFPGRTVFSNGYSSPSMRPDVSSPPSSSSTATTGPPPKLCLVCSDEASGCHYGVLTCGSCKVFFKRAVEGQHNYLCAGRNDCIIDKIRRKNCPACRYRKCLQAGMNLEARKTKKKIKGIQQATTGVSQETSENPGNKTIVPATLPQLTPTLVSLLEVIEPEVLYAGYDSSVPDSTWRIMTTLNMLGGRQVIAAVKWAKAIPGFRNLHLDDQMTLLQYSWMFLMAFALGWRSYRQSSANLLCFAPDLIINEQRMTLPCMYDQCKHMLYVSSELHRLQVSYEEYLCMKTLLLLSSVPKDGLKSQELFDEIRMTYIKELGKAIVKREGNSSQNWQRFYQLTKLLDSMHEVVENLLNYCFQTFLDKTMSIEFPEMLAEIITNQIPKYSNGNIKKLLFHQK

[6] = biological target: Glucocorticoid receptor (Homo sapiens) (UniProt P04150); assay: GR-EFC Redistribution (AID 451; calls by dose curve; further: potency means the concentration at half of the fitted maximal effect); details: CHO-K1 GR-EFC translocation, beta-gal luminescence, 2 h
Outline: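 CHO-K1 cells expressing nuclear EA and GR-ED fragments of b-gal; compounds titrated up to 46 uM final, 2 h at 37 C. GR nuclear translocation read as complemented b-gal luminescence after 1 h RT detection.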

[7] = biological target: Mitogen-activated protein kinase 10 (Mus musculus) (UniProt Q61831); assay: JNK3 AlphaScreen Assay (AID 530; active means well fitted curve in either direction with a large enough effect, not every such curve was filed as active;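 further: kinase came from lysate of stimulated human HepG2 cells; signal reports phosphorylation of biotinylated GST-cJun 1-79 at Ser73 with 10 µM ATP; on the % scale 0 is the no-effect control and ±100 the full control effect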)
Outline: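 qHTS format: compounds tested as titrations against IL-1beta/TNF-alpha-activated HepG2 lysate JNK3 with biotin-GST-cJun substrate and 10 uM ATP at room temperature. Loss of anti-phospho-cJun AlphaScreen signal indicates inhibition.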

[8] = biological target: Guanine nucleotide-binding protein G(i) subunit alpha-1 (Homo sapiens) (UniProt P63096); assay: qHTS Assay for Inhibitors of RGS12 GoLoco Motif Activity (Green Fluorophore) (AID 879);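 further: 0% = labeled peptide with Gαi1 and full inhibition = labeled peptide alone without protein; negative values mean loss of peptide binding seen as reduced polarization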
Sequence of Guanine nucleotide-binding protein G(i) subunit alpha-1 (Homo sapiens) (P63096 whole entry, looked up): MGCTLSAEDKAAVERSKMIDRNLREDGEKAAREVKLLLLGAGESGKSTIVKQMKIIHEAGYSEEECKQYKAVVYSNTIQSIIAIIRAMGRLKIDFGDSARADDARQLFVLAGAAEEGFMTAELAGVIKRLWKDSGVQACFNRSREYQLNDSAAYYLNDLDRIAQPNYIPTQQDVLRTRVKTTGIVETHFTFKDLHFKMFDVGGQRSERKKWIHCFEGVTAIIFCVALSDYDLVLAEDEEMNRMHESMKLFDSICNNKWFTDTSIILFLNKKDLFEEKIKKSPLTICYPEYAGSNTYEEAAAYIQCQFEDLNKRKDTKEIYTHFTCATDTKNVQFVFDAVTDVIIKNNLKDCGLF
Outline: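 Fluorescence polarization assay: 50 nM Gαi1 with 10 nM FITC-labeled RGS12 GoLoco peptide in 10 mM Tris pH 7.5, 150 mM NaCl, 0.1 mM GDP, 0.05% NP40, 10 min at room temperature with compound.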

[9] = biological target: Cytochrome P450 3A4 (Homo sapiens) (UniProt P08684); assay: qHTS Assay for Activators of Cytochrome P450 3A4 (AID 885); further: nearly all actives have a fitted effect of over 65% in size
Outline: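 Steps: enzyme/substrate mix dispensed; compound added, 10 min RT; NADPH regeneration solution added, 60 min RT; luciferin detection buffer stops reaction; 20 min later luminescence measured.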

[10] = biological target: Cytochrome P450 2C19 (Homo sapiens) (UniProt P33261); assay: qHTS Assay for Inhibitors and Substrates of Cytochrome P450 2C19 (AID 899); further: on the % scale 0 is the no-effect control and ±100 the full control effect; nearly all actives have a fitted effect of over 60% in size
Sequence of Cytochrome P450 2C19 (Homo sapiens) (P33261 whole entry, looked up): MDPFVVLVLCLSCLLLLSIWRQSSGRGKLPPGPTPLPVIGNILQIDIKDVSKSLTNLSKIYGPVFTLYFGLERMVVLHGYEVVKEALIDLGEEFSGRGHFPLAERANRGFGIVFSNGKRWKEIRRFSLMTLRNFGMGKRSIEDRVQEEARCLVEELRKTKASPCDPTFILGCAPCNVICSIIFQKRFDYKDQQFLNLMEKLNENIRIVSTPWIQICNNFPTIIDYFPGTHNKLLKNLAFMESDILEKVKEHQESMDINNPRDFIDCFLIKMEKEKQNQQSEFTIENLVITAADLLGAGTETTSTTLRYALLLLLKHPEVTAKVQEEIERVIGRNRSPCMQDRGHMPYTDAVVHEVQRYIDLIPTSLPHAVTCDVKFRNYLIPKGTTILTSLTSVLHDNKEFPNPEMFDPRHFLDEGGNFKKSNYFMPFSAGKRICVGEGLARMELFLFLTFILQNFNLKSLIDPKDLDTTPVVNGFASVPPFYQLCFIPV
Outline: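 Luminescent read-out of luciferin formed from Luciferin-H EGE (10uM, equal to KM). Enzyme 5nM in 50mM KPO4; compound added, 10 min at 37C, then NADPH regenerating system for 60 min at 37C. Full inhibition defined by 57uM ketoconazole.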

[11] = biological target: Pyruvate kinase (Leishmania mexicana) (UniProt Q27686); assay: qHTS Validation Assay for Inhibitors of Leishmania Mexicana Pyruvate Kinase (AID 945);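 further: 0% = DMSO only neutral control wells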
Sequence of Pyruvate kinase (Leishmania mexicana) (Q27686 2-499 E452W): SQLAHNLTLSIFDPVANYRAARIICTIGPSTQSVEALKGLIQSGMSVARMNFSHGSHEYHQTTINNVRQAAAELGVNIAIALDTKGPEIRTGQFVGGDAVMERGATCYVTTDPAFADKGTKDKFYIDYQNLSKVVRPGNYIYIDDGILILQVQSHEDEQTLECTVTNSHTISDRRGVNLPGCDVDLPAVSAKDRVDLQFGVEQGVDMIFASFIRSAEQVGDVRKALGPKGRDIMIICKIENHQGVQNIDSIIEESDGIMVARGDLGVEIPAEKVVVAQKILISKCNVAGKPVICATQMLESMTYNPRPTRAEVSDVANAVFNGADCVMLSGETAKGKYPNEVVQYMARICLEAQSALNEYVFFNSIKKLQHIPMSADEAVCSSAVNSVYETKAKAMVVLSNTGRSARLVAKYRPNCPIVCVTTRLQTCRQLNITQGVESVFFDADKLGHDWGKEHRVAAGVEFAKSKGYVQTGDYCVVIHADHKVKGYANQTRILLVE
Outline: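 Read-out: luminescence from PKLight stop/detection reagent, data normalized to DMSO. Reaction: 0.2 nM E451W LmPYK, 0.5 mM PEP, 0.1 mM ADP, pH 7.2, 1 h room temperature.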

[12] = biological target: Pyruvate kinase PKM (Homo sapiens) (UniProt P14618); assay: qHTS Assay for Activators of Human Muscle Pyruvate Kinase (AID 954; active means well fitted curve in the direction sought with a large enough effect, not every such curve was filed as active;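 further: 0% = uninhibited enzyme and -100% = no enzyme or full thiadiazolimine inhibition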)
Outline: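 Reaction: 0.1 nM purified PKM2 with 0.5 mM phosphoenolpyruvate and 0.1 mM ADP, room temperature, 1 h. Readout: luciferase-based ATP luminescence after stop reagent. Activators judged against a 0.3 nM enzyme column.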

[13] = biological target: Alpha-galactosidase A (Homo sapiens) (UniProt P06280); assay: Counterscreen for Glucocerebrosidase Inhibitors: qHTS Assay for Human alpha-Galactosidase at pH 4.5 (AID 992); further: 0% is about no effect
Sequence of Alpha-galactosidase A (Homo sapiens) (P06280 whole entry, looked up): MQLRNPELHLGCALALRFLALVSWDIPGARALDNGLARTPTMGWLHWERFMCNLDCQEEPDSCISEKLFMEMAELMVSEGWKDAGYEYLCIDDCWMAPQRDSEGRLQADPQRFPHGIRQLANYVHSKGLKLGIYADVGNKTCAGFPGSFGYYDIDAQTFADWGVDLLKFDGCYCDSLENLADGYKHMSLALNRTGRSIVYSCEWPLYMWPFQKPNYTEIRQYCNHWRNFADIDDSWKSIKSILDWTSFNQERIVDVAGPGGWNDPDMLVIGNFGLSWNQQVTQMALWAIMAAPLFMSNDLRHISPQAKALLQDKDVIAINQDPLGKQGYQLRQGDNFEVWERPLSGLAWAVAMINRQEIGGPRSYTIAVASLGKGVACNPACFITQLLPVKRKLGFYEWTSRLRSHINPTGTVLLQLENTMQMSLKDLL
Outline: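 Concentration-response curves (0.7 nM to 77 uM final) were modeled with the Hill equation to give AC50. Reactions: 2 nM enzyme, 80 uM fluorogenic alpha-galactoside, pH 4.5 citric acid buffer, 20 min, room temperature.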

[14] = biological target: alpha-glucosidase (Oryza sativa, rice) (UniProt Q653V4); assay: Counterscreen for Glucocerebrosidase Inhibitors: qHTS Assay for Rice alpha-Glucosidase at pH 5.0 (AID 997);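 further: 0% = full activity with enzyme and -100% = basal without enzyme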
Outline: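 Rice alpha-glucosidase (4 nM final) with 400 uM 4-methylumbelliferyl-alpha-D-glucopyranoside in citrate buffer pH 5.0, 20 min at room temperature, stopped at pH 10; fluorescence 365/440 nm, compounds 0.7 nM–77 uM, AC50 from Hill fits.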

[15] = biological target: DNA dC->dU-editing enzyme APOBEC-3G (Homo sapiens) (UniProt Q9HC16); assay: qHTS for inhibitors of Vif-A3G interactions: Validation (AID 588379); further: 0% is about no effect
Sequence of DNA dC->dU-editing enzyme APOBEC-3G (Homo sapiens) (Q9HC16 whole entry, looked up): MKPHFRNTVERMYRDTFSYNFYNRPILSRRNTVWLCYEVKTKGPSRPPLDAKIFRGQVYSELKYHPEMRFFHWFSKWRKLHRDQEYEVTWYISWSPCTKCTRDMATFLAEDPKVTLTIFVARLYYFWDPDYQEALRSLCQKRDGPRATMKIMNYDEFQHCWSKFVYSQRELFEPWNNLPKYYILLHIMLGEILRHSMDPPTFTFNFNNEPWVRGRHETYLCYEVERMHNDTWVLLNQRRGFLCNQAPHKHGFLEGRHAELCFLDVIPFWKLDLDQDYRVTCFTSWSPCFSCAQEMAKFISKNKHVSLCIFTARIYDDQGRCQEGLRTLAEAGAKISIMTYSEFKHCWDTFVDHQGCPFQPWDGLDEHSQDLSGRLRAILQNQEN
Outline: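 HeLa cells stably expressing Vif and A3G-eYFP, 700 cells/well, incubated overnight at 37 deg C, then exposed to compound overnight at 37 deg C. Inhibition of Vif-mediated degradation read as increased yellow fluorescence (Ex 488/Em 500-530) by laser-scanning cytometry.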

[16] = test system: Zika virus NS2B-NS3 protease; assay: Primary screen GU AMC qHTS for Zika virus inhibitors (AID 1347154);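 further: 0% = no-inhibitor control and -100% = no-enzyme control; nearly all actives have a fitted effect of over 70% in size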
Outline: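 Unlinked Zika NS2B hydrophilic domain–NS3 protease complex at 25 nM in 10 mM Tris-HCl pH 8.0, 0.01% Tween 20, with an AMC peptide substrate. Fluorescence change (340/450 nm) over 15 min at room temperature, normalized to controls, fitted to 4-parameter Hill.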

[17] = Primary qHTS for small molecule stabilizers of the endoplasmic reticulum resident proteome: Secreted ER Calcium Modulated Protein (SERCaMP) assay (AID 1508630); further: on the % scale 0 is the no-effect control and ±100 the full control effect
Outline: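 GLuc-SERCaMP-expressing SH-SY5Y cells, pretreated 16 h with compound, are challenged with thapsigargin to empty ER calcium stores; after 4 h, coelenterazine is added directly to the medium and luminescence is imaged.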

[18] = biological target: 3',5'-cyclic-AMP phosphodiesterase 4B (Homo sapiens) (UniProt Q07343); assay: qHTS Assay for Inhibitors of PDE-IV (AID 607; active means well fitted activation curve with a large enough effect in the main read-out, with a control signal flat, not every such curve was filed as active; further: % of control where 0% means no effect)
Sequence of 3',5'-cyclic-AMP phosphodiesterase 4B (Homo sapiens) (Q07343 whole entry, looked up): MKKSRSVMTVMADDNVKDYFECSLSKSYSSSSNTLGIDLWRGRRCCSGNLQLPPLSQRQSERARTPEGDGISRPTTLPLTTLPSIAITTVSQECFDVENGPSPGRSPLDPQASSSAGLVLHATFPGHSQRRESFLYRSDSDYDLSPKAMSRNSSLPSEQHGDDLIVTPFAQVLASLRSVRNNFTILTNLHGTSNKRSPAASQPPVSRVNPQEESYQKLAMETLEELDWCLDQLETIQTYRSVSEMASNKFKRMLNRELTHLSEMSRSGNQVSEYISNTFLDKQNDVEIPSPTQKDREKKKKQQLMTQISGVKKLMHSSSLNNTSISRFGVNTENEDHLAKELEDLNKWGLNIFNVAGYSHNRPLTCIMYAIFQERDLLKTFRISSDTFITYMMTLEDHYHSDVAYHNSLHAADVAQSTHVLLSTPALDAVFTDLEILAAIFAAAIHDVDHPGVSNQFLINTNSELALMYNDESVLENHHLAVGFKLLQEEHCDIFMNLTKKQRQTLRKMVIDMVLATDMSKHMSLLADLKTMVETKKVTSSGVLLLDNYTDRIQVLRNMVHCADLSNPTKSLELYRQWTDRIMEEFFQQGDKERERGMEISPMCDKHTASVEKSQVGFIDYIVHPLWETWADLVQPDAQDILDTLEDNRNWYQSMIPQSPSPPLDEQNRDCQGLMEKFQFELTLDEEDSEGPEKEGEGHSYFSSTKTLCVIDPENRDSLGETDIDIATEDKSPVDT
Outline: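 The readout is membrane depolarisation from a cAMP-sensing CNG channel, detected with a potential dye at ex 535/em 590. Cells were HEK293-derived (endogenous PDE-IV) at 1000 cells/well, titrated up to 22.9 uM final.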

[19] = biological target: Ubiquitin carboxyl-terminal hydrolase 1 (Homo sapiens) (UniProt O94782); assay: Inhibitors of USP1/UAF1: Pilot qHTS (AID 504865);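 further: rhodamine fluorescence freed from ubiquitin-rhodamine substrate followed over time; top concentration of the series differs between compounds; on the % scale 0 is the no-effect control and ±100 the full control effect; nearly all actives have a fitted effect of over 35% in size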
Sequence of Ubiquitin carboxyl-terminal hydrolase 1 (Homo sapiens) (O94782 whole entry, looked up): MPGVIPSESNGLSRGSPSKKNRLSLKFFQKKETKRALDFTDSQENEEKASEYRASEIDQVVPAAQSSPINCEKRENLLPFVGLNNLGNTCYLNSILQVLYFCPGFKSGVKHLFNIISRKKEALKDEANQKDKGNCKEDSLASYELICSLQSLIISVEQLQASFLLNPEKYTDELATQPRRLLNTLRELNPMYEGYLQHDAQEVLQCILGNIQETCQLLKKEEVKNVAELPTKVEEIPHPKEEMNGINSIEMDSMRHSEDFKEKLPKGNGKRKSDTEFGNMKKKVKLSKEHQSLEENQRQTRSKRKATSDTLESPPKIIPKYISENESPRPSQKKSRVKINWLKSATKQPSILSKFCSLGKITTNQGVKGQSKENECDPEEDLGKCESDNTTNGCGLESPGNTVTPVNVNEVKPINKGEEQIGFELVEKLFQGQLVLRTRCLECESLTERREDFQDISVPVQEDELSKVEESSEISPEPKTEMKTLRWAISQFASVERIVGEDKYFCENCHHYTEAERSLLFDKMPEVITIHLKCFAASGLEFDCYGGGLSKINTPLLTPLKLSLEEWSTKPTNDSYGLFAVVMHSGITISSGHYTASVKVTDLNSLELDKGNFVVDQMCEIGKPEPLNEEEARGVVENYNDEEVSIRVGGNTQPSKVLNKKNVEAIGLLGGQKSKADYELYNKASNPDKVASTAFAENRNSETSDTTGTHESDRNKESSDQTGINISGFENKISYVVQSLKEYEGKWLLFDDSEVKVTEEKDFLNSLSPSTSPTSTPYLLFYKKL
Outline: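 Deubiquitinase activity followed as kinetic rhodamine fluorescence release from 150 nM Ub-Rho. 1 nM USP1/UAF1 with compound, after 15 min room-temperature preincubation, in HEPES pH 7.8 buffer containing TCEP, EDTA, BSA and Tween-20.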

CCCCOc1cc(C[C@@H]2CNC(=O)N2)ccc1OC
active: Potency [2] 12.6 µM and 10 µM
inactive: activity change, negative = inhibition ([1]; at 38 µM (top of the series)) -11.4% | activity change, negative = inhibition ([3]; at 38 µM (top of the series)) -19.1% | activity, negative = inhibition ([4]; at 38 µM (top of the series)) 24.5% | Potency [5] > 46 µM | Potency [6] > 46 µM | Potency [7] | outcome [8] | Potency [9] | Potency [10] | Potency [11] | outcome [12] | outcome [13] | outcome [14] | Potency [15] | Potency [16] | Potency [17]

N[C@H](Cc1ccccc1)C(=O)O
inactive: Potency [16] | Potency [17]

CC(=O)[C@H]1[C@H](C#N)C[C@H]2[C@@H]3CC=C4C[C@@H](O)CC[C@]4(C)[C@H]3CC[C@@]21C
inactive: activity change, negative = inhibition ([1]; at 17.2 µM (top of the series)) 5.31% | activity change, negative = inhibition ([3]; at 17.2 µM (top of the series)) 9.39% | activity, negative = inhibition ([4]; at 17.2 µM (top of the series)) 2.76% | Potency [5] > 20.6 µM | Potency [16] | Potency [17]

CC[N+](CC)(CC)CCOc1ccc(/C=C\c2ccccc2)cc1
inactive: Potency [5] > 46 µM | Potency [6] > 46 µM | Potency [7] | Potency [18] | Potency [19] | Potency [15] | Potency [16] | Potency [17]
active: Potency [2] 31.6 µM

CCCCCCc1c(C[C@H](N)C(=O)O)o[nH]c1=O
inactive: Potency [5] > 46 µM | Potency [6] > 46 µM | Potency [7] | Potency [18] | Potency [19] | Potency [15] | Potency [16] | Potency [17]
active: Potency [2] 31.6 µM

C[C@](N)(C(=O)O)c1ccc(-c2nn[nH]n2)cc1
inactive: Potency [5] > 46 µM | Potency [6] > 46 µM | Potency [7] | Potency [19] | Potency [15] | Potency [16] | Potency [17]
active: Potency [2] 39.8 µM
